Measured values reported in PubChem BioAssay AID743314 (Broad Institute, 2014).
Results with a measured potency or affinity are listed apart. Records with an inconclusive call do not appear. A number with no mark means an inactive call. Activity calls are given as the source filed them.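 The calls were made as follows: active = fitted half-maximal concentration no higher than twice the top tested dose, in every repeat run; inconclusive = repeat runs disagree, poor fit, or flat partial inhibition; inactive = the rest.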

biological target: Endoplasmic reticulum aminopeptidase 1 (Homo sapiens) (UniProt Q9NZ08); assay: inhibition of human ERAP1 enzyme activity – biochemical, cherry-pick, set 2, plate reader, dose response (AID 743314); settings: Recombinant ERAP1, Leu-AMC fluorescence, 60 min; series mostly up to 11 µM;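 also: 0% = neutral control wells and -100% = L-leucinethiol positive control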
Sequence (Q9NZ08 whole entry, looked up): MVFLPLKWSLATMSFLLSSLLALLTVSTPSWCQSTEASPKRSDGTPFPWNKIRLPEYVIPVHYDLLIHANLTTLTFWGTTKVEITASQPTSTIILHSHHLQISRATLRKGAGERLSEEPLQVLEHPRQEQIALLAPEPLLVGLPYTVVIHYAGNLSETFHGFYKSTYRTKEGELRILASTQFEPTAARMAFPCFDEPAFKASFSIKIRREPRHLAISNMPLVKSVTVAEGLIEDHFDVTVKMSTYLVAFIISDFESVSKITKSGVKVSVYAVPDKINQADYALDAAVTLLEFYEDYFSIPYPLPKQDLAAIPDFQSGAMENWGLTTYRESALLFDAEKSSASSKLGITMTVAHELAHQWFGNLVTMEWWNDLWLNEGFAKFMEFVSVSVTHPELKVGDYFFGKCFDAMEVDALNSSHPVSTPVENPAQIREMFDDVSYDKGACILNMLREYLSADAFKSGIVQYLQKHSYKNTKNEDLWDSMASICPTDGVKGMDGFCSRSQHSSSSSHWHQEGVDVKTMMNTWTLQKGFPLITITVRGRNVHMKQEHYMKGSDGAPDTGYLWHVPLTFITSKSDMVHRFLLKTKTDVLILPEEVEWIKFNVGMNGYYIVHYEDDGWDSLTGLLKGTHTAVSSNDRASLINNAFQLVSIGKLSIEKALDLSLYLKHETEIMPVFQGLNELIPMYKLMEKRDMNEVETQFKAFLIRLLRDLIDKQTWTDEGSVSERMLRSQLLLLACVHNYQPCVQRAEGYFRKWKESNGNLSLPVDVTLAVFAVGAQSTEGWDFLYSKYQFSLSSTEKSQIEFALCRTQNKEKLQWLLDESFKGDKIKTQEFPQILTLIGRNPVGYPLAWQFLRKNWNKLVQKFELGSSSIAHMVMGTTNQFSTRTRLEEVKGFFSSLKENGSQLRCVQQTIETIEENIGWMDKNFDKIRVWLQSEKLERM

Row | Structure (SMILES) | activity change, negative = inhibition | outcome
1 | CC(=O)Oc1ccc(-c2cc3c(OC(C)=O)cc(OC(C)=O)cc3oc2=O)cc1 | 13.7% [at 2.6 µM] | 
2 | O=C(c1ccc(F)cc1)N1CC2(C1)[C@@H](c1ccccc1)[C@@H](CO)N2Cc1ccccn1 |  | inactive
3 | C[C@@H]1CCCCO[C@@H](CN(C)Cc2ccc(C(=O)O)cc2)[C@H](C)CN([C@@H](C)CO)C(=O)c2cc(NS(=O)(=O)c3ccc(Cl)cc3)ccc2O1 |  | inactive
